What all share (experiment): NCI-60 one-dose screen, 48 h (100 = growth as untreated, 0 = no growth, -100 = all killed)
The test system of assay [1] is SK-MEL-2 melanoma. The conditions noted are these: 10 µM unless noted.
Assay [2] concerns EKVX NSCLC. Conditions: 10 µM unless noted.
Assay [3] relates to SN12C renal. The conditions noted are these: 10 µM unless noted.
Assay [4] relates to UO-31 renal. Conditions: 10 µM unless noted.
The subject of assay [5] is TK-10 renal. Conditions: 10 µM unless noted.
The subject of assay [6] is ACHN renal. Conditions: 10 µM unless noted.
Assay [7] deals with CAKI-1 renal. Conditions: 10 µM.
In assay [8] the test system is A498 renal. Conditions: 10 µM unless noted.
For assay [9], the system named is CCRF-CEM leukemia. The conditions noted are these: 10 µM unless noted.
Assay [10] relates to MOLT-4 leukemia. Conditions: 10 µM unless noted.
Assay [11] concerns SR leukemia. Conditions: 10 µM unless noted.
Assay [12] relates to RPMI-8226 leukemia. The conditions noted are these: 10 µM unless noted.
In assay [13] the test system is OVCAR-8 ovarian. The conditions noted are these: 10 µM unless noted.
The test system of assay [14] is OVCAR-5 ovarian. The conditions noted are these: 10 µM unless noted.
The test system of assay [15] is OVCAR-4 ovarian. The conditions noted are these: 10 µM unless noted.
The subject of assay [16] is SK-OV-3 ovarian. Conditions: 10 µM unless noted.
The test system of assay [17] is IGROV1 ovarian. The conditions noted are these: 10 µM unless noted.
Assay [18] has as its system OVCAR-3 ovarian. The conditions noted are these: 10 µM unless noted.
Assay [19] has as its system HS 578T breast. Conditions: 10 µM unless noted.
Assay [20] deals with NCI/ADR-RES ovarian. The conditions noted are these: 10 µM unless noted.

About 83,000 compounds went through this panel and 20% of them were active in at least one assay; those are over-represented in the sample as a whole.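 Single-dose data. Exposure time 48 hours. Values below 10 considered active.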 Unmarked numbers belong to inactive results. The source made the active and inactive calls.

Consider `Nc1ccc(-c2nnc(SCc3ccc(O)c4ncccc34)n2-c2ccccc2)cc1`, for which the growth is 12.4% in assay [1]; 30% in assay [2]; 5.29% (active) in [3]; 4.44% (active) in [4]; 25.3% in assay [5]; 12.4% in assay [6]. For the same molecule, the growth was 12.9% in assay [7]; 15.8% in [8]; 20.7% in assay [9]; 29.5% in [10]; 36.5% in [11]; 11.6% in [12]. The growth in assay [13] was 12.5%; in [14] it was 34.4%; in [15], 12.4%; in assay [16], 8.19% (active); in [17] it was 14.3%; in assay [18] it was 19.2%. The growth in assay [19] is 5.08% (active); in assay [20] it was 45.2%.
With `COc1cc(/C=C/C(=O)c2ccc(NC(=O)CSc3nnc(-c4ccc5nc(-c6ccccc6)[nH]c5c4)o3)cc2)cc(OC)c1OC`, the growth is 105% in assay [1]; 99% in assay [2]; 90.8% in [3]; 89.4% in [4]; 137% in assay [5]; 101% in assay [6]. Further, the growth in assay [7] is 105%; in assay [8] it was 84.4%; in [9], 37.5%; in [10], 65%; in assay [11], 36.8%; in [12] it was 30.7%. The growth is 97.1% in assay [13]; 102% in [14]; 99.5% in assay [15]; 116% in assay [16]; 97.2% in assay [17]; 72.1% in assay [18]. In addition, the growth in [19] is 85.5%; in [20], 100%.
On to `O=C1[C@H]2Cc3c([nH]c4ccccc34)[C@H](c3ccc(Cl)cc3)N2C(=O)CN1C1CCN(Cc2c(Cl)cccc2Cl)CC1`, for which the growth in [1] was 106%; in assay [2], 74.5%; in assay [3], 59.9%; in assay [4], 48.4%; in assay [5], 101%; in assay [6] it was 72.9%. Moreover, the growth was 41.9% in [7]; 101% in [8]; 53.4% in assay [9]; 44% in assay [10]; 22.2% in assay [11]; 50.3% in assay [12]. The growth in assay [13] was 84.5%; in assay [14], 89.2%; in assay [15], 69.9%; in assay [16] it was 98.5%; in assay [17] it was 39%; in [18], 76.8%. In addition, the growth in assay [19] was 75.6%; in assay [20], 77.6%.
For `Cc1nn(-c2ccc(Cl)cc2)c(C)c1N=Nc1ccc2oc(=O)ccc2c1`, the growth in [1] was 110%; in assay [2] it was 85.6%; in assay [3], 56.4%; in assay [4] it was 64.8%; in assay [5], 89.6%; in assay [6], 79.4%. Further, the growth in assay [7] is 73.7%; in assay [8], 85.6%; in assay [9], 82%; in [10], 89.3%; in assay [11] it was 67.1%; in [12], 72.3%. Also, the growth in assay [13] is 56.9%; in assay [14] it was 104%; in [15] it was 34.4%; in assay [16], 114%; in assay [17], 80.9%; in assay [18], 104%. The figures for the growth in [19] and in assay [20] were 75.9% and 69.5%, respectively.
Turning to `O=[N+]([O-])c1ccc(-c2nnc(SCc3ccc(O)c4ncccc34)n2-c2ccccc2)cc1`, the growth in assay [1] was 13.8%; in [2] it was 40.5%; in [3] it was 9.69% (active); in assay [4], 7.34% (active); in [5] it was 79.3%; in assay [6], 29.3%. Also, the growth in [7] was 30.1%; in assay [8], 70.8%; in assay [9] it was 21%; in [10], 43.2%; in [11] it was 40.6%; in assay [12], 17.8%. Moreover, the growth is 17.9% in assay [13]; 73.9% in assay [14]; 50.6% in assay [15]; 30.6% in [16]; 30.6% in assay [17]; 30.5% in [18]. Also, the results for the growth in assay [19] and in assay [20] were 5.1% (active) and 69%, respectively.
For the molecule `NC(=S)N/N=C(/C=C/c1cn(-c2ccccc2)nc1-c1ccc(Cl)cc1)c1cc2ccccc2oc1=O`, the growth in assay [1] is 82.5%; in assay [2] it was 35%; in assay [3] it was 44.3%; in assay [4] it was 28.5%; in assay [5], 89.9%; in assay [6] it was 43.7%. The growth in assay [7] was 45.9%; in assay [8], 69.3%; in assay [9], 8.22% (active); in assay [10], 23.7%; in [11], 39.7%; in assay [12] it was 41%. In addition, the growth in assay [13] was 31.3%; in assay [14], 67.3%; in [15], 39.4%; in assay [16] it was 85.2%; in [17], 36%; in assay [18], 14.8%. In addition, the growth is 69.2% in assay [19] and 25.4% in assay [20].
In the case of `N#Cc1c(NC(=O)c2ccccc2C(F)(F)F)sc2c1CCC(=O)C2`, the growth was 12.2% in assay [1]; 12.4% in assay [2]; 14.5% in assay [3]; -25.2% (active) in assay [4]; 35.1% in assay [5]; -32.8% (active) in assay [6]. Also, the growth in assay [7] was -11.1% (active); in assay [8], 81.8%; in assay [9] it was 13%; in [10], 11.2%; in assay [11], 20.8%; in [12] it was -2.1% (active). Further, the growth was 16.3% in assay [13]; 8.8% (active) in assay [14]; 2.89% (active) in [15]; 91.1% in assay [16]; 15.2% in assay [17]; 4.15% (active) in assay [18]. The growth in assay [19] was 30.4%; in assay [20], 4.69% (active).
